In the supplement of paper PMC6522484:
± gives the standard deviation of the averaged measurements.

Assays:
DLD1 [1] = assay: cell viability (CellTiter-Glo) relative to plate median (fraction of plate median); higher = more viable cells; settings: 5 µM; treatment time 24 h; reporter: 7TFP
Outline: (§1)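 Each entry is a luminescence signal normalised to the plate median, averaged over independent replicates. The replicate count was two, and the cells were colorectal cancer lines with stable lentiviral TCF/Wnt firefly luciferase reporters exposed to library compounds at a final 5 µM for 24 h. Firefly luciferase and CellTiterGlo were measured on parallel plates.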

HCT116 = assay: as above; settings: 5 µM; treatment time 24 h; reporter: TCF4/Wnt
Outline: as §1

SW480 [2] = assay: as above; settings: 5 µM; treatment time 24 h; reporter: 7TFP
Outline: as §1

DLD1 [3] = assay: TCF/Wnt firefly luciferase reporter signal relative to plate median (fraction of plate median); higher = higher Wnt reporter signal; settings: 5 µM; treatment time 24 h; reporter: 7TFP
Outline: as §1

SW480 [4] = assay: as above; settings: 5 µM; treatment time 24 h; reporter: 7TFP
Outline: as §1

| Structure (SMILES) | cell viability (DLD1 [1]) | cell viability (HCT116) | cell viability (SW480 [2]) | TCF/Wnt firefly luciferase reporter signal (DLD1 [3]) | TCF/Wnt firefly luciferase reporter signal (SW480 [4]) |
| --- | --- | --- | --- | --- | --- |
| CC(=O)/N=c1/sc(S(N)(=O)=O)nn1C | 0.987 ± 0.047 | 0.909 ± 0.13 | 1.01 ± 0.053 | 0.865 ± 0.1 | 1.08 ± 0.099 |
| CC(=O)OC[C@H]1O[C@@H](Oc2cc(OC(C)=O)c3c(=O)cc(-c4ccc(OC(C)=O)cc4)oc3c2)[C@H](OC(C)=O)[C@@H](OC(C)=O)[C@@H]1OC(C)=O | 1.02 ± 0.021 | 1.11 | 0.992 ± 0.054 | 1.07 ± 0.13 | 0.938 ± 0.036 |
| O=c1c(O)c(-c2ccc(O)c(O)c2)oc2cc(O)cc(O)c12 | 0.9445 ± 0.00071 | 0.9265 ± 0.0021 | 1 ± 0.036 | 0.936 ± 0.062 | 0.983 ± 0.067 |
| CC1=Nc2ccc(Cl)cc2S(=O)(=O)N1 | 0.946 ± 0.016 | 1.06 ± 0.12 | 0.975 ± 0.05 | 1.135 ± 0.0071 | 0.86 ± 0.14 |
| N=C(NCCCCCCNC(=N)NC(=N)Nc1ccc(Cl)cc1)NC(=N)Nc1ccc(Cl)cc1 | 0.952 ± 0.031 | 1.02 ± 0.11 | 1.07 ± 0.028 | 1.07 ± 0.021 | 0.851 ± 0.052 |
| Cc1cccc(N(C)C(=S)Oc2ccc3ccccc3c2)c1 | 1.07 ± 0.028 | 1.09 ± 0.099 | 0.987 ± 0.018 | 0.897 ± 0.07 | 0.95 ± 0.04 |
| O=C1C[C@@H](c2ccc(O)cc2)Oc2cc(O)cc(O)c21 | 1.045 ± 0.0071 | 1.055 ± 0.0071 | 1.03 | 1.015 ± 0.0071 | 1.04 ± 0.021 |
| CNC[C@H](O)c1ccc(O)c(O)c1 | 0.9995 ± 0.00071 | 1.05 ± 0.021 | 0.916 ± 0.064 | 1.11 ± 0.064 | 1.12 ± 0.042 |
| COc1cc(O)c2c(=O)c(O)c(-c3ccc(O)c(O)c3)oc2c1 | 1.06 ± 0.014 | 0.992 ± 0.11 | 1.065 ± 0.0071 | 1 ± 0.12 | 1.045 ± 0.0071 |
| COc1cc(NS(=O)(=O)c2ccc(N)cc2)ncn1 | 0.88 ± 0.0092 | 0.9455 ± 0.005 | 0.931 ± 0.037 | 0.99 ± 0.028 | 0.941 ± 0.028 |
| CC(C)(C)NC[C@H](O)COc1cccc2c1CCCC2=O | 0.99 ± 0.043 | 1.03 ± 0.075 | 0.9555 ± 0.0035 | 0.886 ± 0.0085 | 0.981 ± 0.084 |
| CN(C)c1ccc(C(=C2C=CC(=[N+](C)C)C=C2)c2ccc(N(C)C)cc2)cc1 | 0.703 ± 0.016 | 0.381 ± 0.17 | 0.679 ± 0.013 | 0.529 ± 0.091 | 0.465 ± 0.012 |
| C[C@H]1[C@H]2CC[C@H]3[C@@H]4CC=C5C[C@@H](N(C)C)CC[C@]5(C)[C@H]4CC[C@]23CN1C | 0.896 ± 0.0042 | 0.783 ± 0.14 | 0.984 ± 0.021 | 0.9855 ± 0.00071 | 1.05 |
